Assay outcomes deposited in PubChem BioAssay by National Center for Advancing Translational Sciences (NCATS).
Rab9 promoter act = activators of Rab9 promoter; Huh7 Rab9 promoter-luciferase reporter, luminescence, 24 h; Potency, µM (top dose mostly 9.22 µM), hits mostly activators; 2.8% of 320,000 active; AID 485297; also: nearly all actives have a fitted effect of over 60% in size
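Promoter activation is measured as luciferase luminescence in Huh7 cells stably transfected with a Rab9 promoter–luciferase construct, following 24 h compound exposure at 37 °C and 10 min reagent incubation at ambient temperature.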
SMN2 splice up = increases expression of the SMN2 splice variant | HEK293 SMN2-luciferase splicing reporter, luminescence, 30-36 h | Potency, µM (series often up to 46.1 µM), actives largely listed as activators | 2.8% of 210,000 active | AID 1458; also: nearly all actives have a fitted effect of over 55% in size
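HEK293 cells carry an SMN2 minigene-luciferase reporter in which exon 7 inclusion puts luciferase in frame. Cells were seeded at 2000 cells/well, attached for 10-12 hours, then exposed to compounds for 30-36 hours at 37C before ONE-Glo luminescence.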
NPC1 promoter act = activates the NPC1 promoter; Huh7 NPC1 promoter luciferase reporter, 24 h; Potency, µM (doses to about 9.22 µM), actives largely listed as activators; 2.4% of 320,000 active; also: nearly all actives have a fitted effect of over 60% in size
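Compounds in DMSO were transferred onto Huh7 NPC1-luciferase reporter cells pre-incubated 2 h; after 24 h at 37 °C, Amplite reagent was dispensed and luminescence recorded 10 min later.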
FLuc counter = firefly luciferase modulation, counter-screen for miR-21 project; AID 588342; Potency, µM (top dose mostly 57.5 µM), most hits filed as inhibitors; purified FLuc, Km substrates, luminescence inhibition; 6.9% of 360,000 active; P08659; also: nearly all actives have a fitted effect of over 55% in size
Target sequence (P08659 whole entry, looked up): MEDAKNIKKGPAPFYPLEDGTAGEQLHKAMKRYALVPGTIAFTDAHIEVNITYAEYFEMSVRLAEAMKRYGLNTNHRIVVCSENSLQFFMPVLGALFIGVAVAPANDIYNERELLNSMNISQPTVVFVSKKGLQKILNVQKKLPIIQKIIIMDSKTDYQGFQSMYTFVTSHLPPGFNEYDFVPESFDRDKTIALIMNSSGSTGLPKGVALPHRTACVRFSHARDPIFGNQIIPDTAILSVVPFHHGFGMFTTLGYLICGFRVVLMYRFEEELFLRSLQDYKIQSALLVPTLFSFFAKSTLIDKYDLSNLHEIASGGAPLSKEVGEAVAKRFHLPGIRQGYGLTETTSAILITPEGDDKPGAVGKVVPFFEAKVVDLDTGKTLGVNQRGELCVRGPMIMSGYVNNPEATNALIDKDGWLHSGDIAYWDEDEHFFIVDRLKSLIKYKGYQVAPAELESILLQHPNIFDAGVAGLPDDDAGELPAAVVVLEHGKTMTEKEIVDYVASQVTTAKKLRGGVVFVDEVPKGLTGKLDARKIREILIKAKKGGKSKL
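Biochemical qHTS of compounds, final roughly 60 µM downward over six points, against 10 nM purified firefly luciferase using Km concentrations of substrates (10 uM D-luciferin, 10 uM ATP) in Tris acetate pH 7.5 buffer; luminescence output.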
ELG1 genotoxic = induces genotoxicity in HEK293T cells with luciferase-tagged ELG1 | HEK293T ELG1-luciferase reporter, luminescence, 16 h | Potency, µM (top dose mostly 46 µM), most hits filed as activators | 1.3% of 330,000 active; also: nearly all actives have a fitted effect of over 60% in size
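Luminescence read-out: rising ELG1-luciferase signal, reflecting elevated ELG1 protein under genetic stress, flags genotoxic compounds. Cells were treated for 16 hr at 37 °C before ONE-Glo detection.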
Numbers stand for hits; – = inactive; ? = inconclusive; · = no result given; [ ] = dose if it differs, or a comment. This is a sample that favours compounds with a hit; in the whole collection about 7.5% have one here. Calls follow the shape of the dose curve; as a rule, active = well fitted curve in the direction sought with a large enough effect; inconclusive = small, poorly fitted or top-dose-only effect, or another doubt; inactive = no such curve, though single readings can be large; an effect the other way counts as inactive or inconclusive.

SMILES	Rab9 promoter act	SMN2 splice up	NPC1 promoter act	FLuc counter	ELG1 genotoxic
CCOC(=O)CSc1nc(-c2ccccc2)ns1	–	–	–	15.1µM	–
O=C(/C=C/c1cccc(Br)c1)c1ccc2c(c1)OCO2	–	·	–	11µM	?
CCOC(=O)c1ccc(Nc2c(CC)c(C)nc3ncnn23)cc1	–	–	–	–	–
CCOc1ccc2nc(NC(=O)CN3CCN(CC)CC3)sc2c1	–	·	–	–	–
O=C(O)c1cccc(NC(=O)c2ccc(COc3ccc(Cl)cc3)cc2)c1	3.2µM	·	?	6µM	–
COc1ccc(NC(=O)/C(C#N)=C/c2ccc(-c3ccccc3C(=O)O)o2)cc1	–	·	–	6.75µM	–
O=C(NC1CC1)C1CCCN1S(=O)(=O)c1ccc2ccccc2c1 (configuration not stated)	–	11.2µM	–	–	–
CCCN(C(=O)CCc1nc(-c2ccccc2F)no1)c1ccc(CC)cc1	·	–	·	–	·
CC1(C)C2([N+](=O)[O-])CN3CC1([N+](=O)[O-])CN(C2)C3c1ccccc1 (configuration not stated)	–	–	–	–	–
O=C(O)c1cc(/C=C/c2ccc(N3CCOCC3)c([N+](=O)[O-])c2)nc2ccccc12	?	·	?	1.2µM	?
O=c1c2ccccc2nnn1CSc1ccc2ccccc2n1	–	–[1.84 µM]	–	–	–
Cc1nn(C)c(C(=O)Nc2ccn(C34CC5CC(CC(C5)C3)C4)n2)c1[N+](=O)[O-]	–	–	–	–	–
O=C(CSCc1ccc(Cl)cc1)Nc1ccc2c(c1)OCCO2	–	–	–	24µM	–
Cn1c(SCC(=O)N2CCOCC2)ncc(C(=O)Nc2ccc(F)cc2)c1=O	·	·	·	–	·
O=C(O)c1ccc(/C=N/NC(=O)c2cc(-c3cccs3)nc3ccccc23)cc1	–	–	–	6.01µM	–
O=C(O)c1cccc(N/N=C/c2ccc(F)c(F)c2)c1	0.28µM	1.1µM	0.28µM	0.34µM	?
CCn1c(C)nnc1SCC(=O)Nc1ccc(N2CCOCC2)cc1	–	·	–	?	–
O=C(COc1ccc(S(=O)(=O)N2CCc3ccccc32)cc1Cl)NCc1ccccn1	–	–	–	–	–
O=C(Nc1ccc2[nH]c(=O)c(=O)[nH]c2c1)c1cccc(F)c1	·	?	·	–	·
CCC1CCCCN1C(=O)CSc1nnc(-c2cccc(Cl)c2)o1 (configuration not stated)	–	?	–	?	18.4µM
Cc1ccc(OCCSCc2nnc(NC(=O)Nc3cccc(Cl)c3)s2)cc1	–	–	–	–	–
Cc1ccc(NC(=O)Cn2c(=O)n(CCCC(=O)NCc3ccc4c(c3)OCO4)c(=O)c3ccccc32)cc1	·	–	·	–	·
COc1ccccc1/C=C/C(=O)NCC(=O)N/N=C(/C)c1ccco1	–	·	–	–	–
CC(=O)N1CCc2cc(N=NC3=C(O)CCCC3=O)ccc21	3.5µM	–	?	15µM	?
CCS(=O)(=O)c1ccc(C(=O)Nc2cccc(Cl)c2)c(Cl)c1Cl	–	–	–	–	–
SMILES	Rab9 promoter act	SMN2 splice up	NPC1 promoter act	FLuc counter	ELG1 genotoxic
Nc1c(C(=O)Nc2ccccc2F)sc2nc3c(cc12)CCCCCC3	·	–	·	–	·
Cn1c(C(=O)N2CCCC(C(=O)O)C2)cc2sccc21 (configuration not stated)	–	–	–	–	–
COc1ccc2c(CC(=O)Nc3ccc(OC)c(S(=O)(=O)N4CCOCC4)c3)coc2c1	–	–	–	17µM	–
Cc1ccc(N2CC(NC(=O)C(=O)c3c(C)[nH]c4ccccc34)CC2=O)cc1 (configuration not stated)	–	·	–	–	–
CCOc1cc(/C=N/NC(=O)COc2ccc(C)cc2)ccc1OC(=O)c1cccs1	–	–	–	–	–
Cc1ccc(N=Cc2cccc(O)c2O)c(C)c1	–	–	–	?	–
COc1ccccc1/C=N/NC(=Nc1ccc(C)cc1)c1nc2ccccc2s1	–	–	–	17µM	?
Cc1c(C)n2c(SCC(=O)NCc3ccc4c(c3)OCO4)nnc2[nH]c1=O	–	·	–	–	–
CCN(CCCNC(=O)CN1N=C(c2ccc(C)cc2)CCC1=O)c1ccccc1	·	·	·	–	·
Nc1ccc(O)cc1C(=O)OCC(=O)c1ccc(C2CCCCC2)cc1	–	–	–	2.7µM	?
COn1c(-c2ccccc2)nc2ccc(Cl)cc21	?	–	?	12µM	–
O=C(NC1CCCC1)c1cc(-c2ccccc2Cl)on1	2.5µM	·	1.6µM	5.4µM	?
Cc1nc2ccccn2c1C(=O)Nc1ccc2c(c1)OCCO2	?	7.1µM	?	12µM	?
CCOc1cc(C(=O)Nc2nnc(C)s2)cc(OCC)c1OCC	–	?	–	–	–
COc1cccc(Nc2nnc(SCC3CCCCO3)s2)c1 (configuration not stated)	–	–	–	12µM	–
Cc1cc(O)c(C2=Nc3ccccc3SC(c3ccc(Cl)cc3)C2)c(=O)o1 (configuration not stated)	–	–	–	4.78µM	7.31µM
O=C(COC(=O)CNC(=O)c1ccc(Br)o1)Nc1ccc2c(c1)OCCO2	–	–	–	–	–
CCCC(=O)Nc1nc(-c2ccc3c(c2)OCCO3)cs1	3.2µM	8.9µM	1.8µM	6µM	2.6µM
CC1CN(C(=O)N2CCC(C(=O)NC3CCCCCC3)CC2)c2ccccc2O1 (configuration not stated)	·	·	·	–	·
CC(C)c1ccc(C(=O)CSc2n[nH]c(-c3ccncc3)n2)cc1	–	–	–	15.1µM	–
Cc1ccc(S(=O)(=O)/C(C#N)=C/c2c(N3CCOCC3)nc3c(C)cccn3c2=O)cc1	–	·	–	–	–
Cc1cc(C)nc(Nc2ccc(N3CCCC3)cc2)n1	–	–	–	19µM	?
Cc1nc(C)c(C(=O)Nc2ccc(Oc3ccccc3)cc2)o1	–	–	–	23.9µM	–
O=C(OCc1ccco1)c1ccc2c(c1)N(Cc1cccc(F)c1)C(=O)c1ccccc1S2	·	·	·	–	·
N#C/C(=C/c1ccc(N2CCCC2)c([N+](=O)[O-])c1)c1nc2ccccc2[nH]1	?	–	?	6µM	–
SMILES	Rab9 promoter act	SMN2 splice up	NPC1 promoter act	FLuc counter	ELG1 genotoxic
CCc1c(C)nc2cc(-c3cccc(Br)c3)[nH]n2c1=O	?	·	?	12µM	–
NC(=O)Nc1ccc(C(=O)N2CCN(S(=O)(=O)Cc3ccccc3)CC2)cc1	–	·	–	–	–
Cc1cc(Br)ccc1SCC(=O)N1CCN(S(=O)(=O)c2ccccc2)CC1	?	·	?	13.5µM	16.4µM
c1coc(-c2nnc(NC3=NCCC3)o2)c1	3.5µM	13µM	?	19µM	16µM
Cc1cc(C(=O)Cn2nc(C(=O)O)c3ccccc3c2=O)c(C)n1C1CC1	–	–	–	–	–
Cc1cc(Nc2nnnn2-c2ccccc2)n(-c2ccccc2)n1	–	–	–	–	–
CC1CN(C(=O)c2ccncc2)CC(C)O1 (configuration not stated)	–	–	?	–	–
CC1(C)CC(=O)c2sc(N3CCCCC3)nc2C1	?	–	?	?	?
